# Data as given in PubChem BioAssay (NCATS).
# “And” between values parts separate entries of the source, which are not always exact repeats. Identical values can stand only once. Values without a mark were called inactive. Results filed as inconclusive are left out. The source made the active and inactive calls. Unless noted, the call rests on the fitted dose curve; in most records, active means well fitted curve in either direction with a large enough effect (not every such curve was filed as active); inconclusive means small, poorly fitted or top-dose-only effect, or another doubt; inactive means flat fitted curve, though single readings scatter.
# Key:
# [1] = AP1 Signaling Pathway (AID 357);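 further: ME-180 reporter cells stimulated with EGF at its EC50 level; on the % scale 0 is the no-effect control and ±100 the full control effect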
# Summary of the method: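 Modulation of EGF-driven AP-1 transcription was assessed with a beta-lactamase reporter in ME-180 cells. Compound and EC50 EGF were co-incubated 5 hours at 37 °C before 2.5-hour CCF4 loading at room temperature and dual-emission reading.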
# [2] = molecular target: Cytochrome P450 1A2 (Homo sapiens) (UniProt P05177); assay: p450-cyp1a2 (AID 410; calls by dose curve; further: potency means the concentration at half of the fitted maximal effect;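 on activity change, negative = inhibition: -100% = full effect of reference inhibitor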)
# Summary of the method: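 Luminescent readout of luciferin formed from Luciferin-ME by human CYP1A2; data normalized against complete inhibition by 57 uM furafylline. Enzyme 20nM, substrate 100uM at Km, 100mM KPO4 buffer, 60 min reaction at room temperature.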
# [3] = NFAT Signaling Pathway (AID 444); conditions: Jurkat NFAT-bla M1, carbachol, beta-lactamase ratio, 5 h;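 further: carbachol stimulus at about its EC50 of 1 µM final; on the % scale 0 is the no-effect control and ±100 the full control effect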
# Summary of the method: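 Read-out: CCF4 FRET ratio (460 nm/530 nm) after 1 h RT dye loading, used for %activity and AC50 from titration series. Cells: Jurkat NFAT-β-lactamase/M1 line, treated with compound plus 1 uM carbachol for 5 h, 37 °C.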
# [4] = molecular target: Lysosomal acid glucosylceramidase (Homo sapiens) (UniProt P04062); assay: Glucocerebrosidase-p2 (AID 348; in the data active means potency below about 10 µM; further: potency means the concentration at half of the fitted maximal effect); conditions: purified GBA, blue fluorogenic substrate, 40 min
# From the text: Beta-glucocerebrosidase catalyzes the hydrolysis of beta-glucocerebroside to glucose and ceramide. The inherited deficiency of beta-glucocerebrosidase results in Gaucher disease, which is characterized by a wide variety of symptoms including hepatosplenomegaly, anemia, thrombocytopenia, bony lesions and bone marrow infiltration with characteristic storage cells, known as Gaucher cells. There are also forms of the disorder affecting the central nervous system. Patients with the same genotypes can manifest with diverse clinical presentations and it is believed that improper folding and trafficking of beta-glucocerbrosidase may contribute to the phenotypes observed.
# Low molecular weight molecules, acting as chaperones, may potentially restore trafficking of misfolded beta-glucocerebrosidase from the endoplasmic reticulum to the lysosomes, thereby enhancing functional lysosomal beta-glucocerebrosidase activity.
# Using normal beta-glucocerebrosidase, an assay was developed to screen for small molecule inhibitors that could potentially act as molecular chaperones on the mutant forms [developed with NIH investigator Dr. Ellen Sidransky#s laboratory]. Two pro-fluorescent substrates were chosen for two screens against a small molecule library. […]
# Blue fluorescence substrate assay: […]
# Read the plate in Viewlux plate reader (Ex=365(10) and Em=440(10)).
# [5] = Cell Viability - BJ (AID 421; calls by dose curve;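 further: potency means the concentration at half of the fitted maximal effect; cells exposed to compound for 40 hours at 37 °C before readout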); conditions: BJ fibroblast viability, qHTS
# Summary of the method: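 Luminescent ATP signal (CellTiter-Glo, 20 min at room temperature) served as the read-out of viable BJ cells after 40 hours of compound treatment. Responses were scaled between DMSO and 100 uM tamoxifen, and AC50 values were obtained by Hill modeling.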
# [6] = Cell Viability - MRC5 (AID 434; calls by dose curve;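 further: potency means the concentration at half of the fitted maximal effect; cells exposed to compound for 40 hours at 37 °C; potency reflects cytotoxicity seen as loss of intracellular ATP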); conditions: MRC5 lung fibroblast viability, qHTS
# Summary of the method: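 qHTS cytotoxicity in human lung fibroblast MRC5 cells; 40 hr treatment, 37 °C; cellular ATP by luciferase luminescence; DMSO = 0%, 100 uM tamoxifen = 100% inhibition; Hill-fit AC50.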
# [7] = Cell Viability - SK-N-SH (AID 435; calls by dose curve;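 further: potency means the concentration at half of the fitted maximal effect; compound exposure lasted 40 h at 37 °C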); conditions: SK-N-SH neuroblastoma cell viability qHTS
# Summary of the method: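 Cells seeded at 1500 per well and incubated 5 hr at 37 °C. Compound added, then 40 hr at 37 °C. CellTiter-Glo added, 20 min at room temperature, luminescence read.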
# Chain of Cytochrome P450 1A2 (Homo sapiens) (P05177 whole entry, looked up): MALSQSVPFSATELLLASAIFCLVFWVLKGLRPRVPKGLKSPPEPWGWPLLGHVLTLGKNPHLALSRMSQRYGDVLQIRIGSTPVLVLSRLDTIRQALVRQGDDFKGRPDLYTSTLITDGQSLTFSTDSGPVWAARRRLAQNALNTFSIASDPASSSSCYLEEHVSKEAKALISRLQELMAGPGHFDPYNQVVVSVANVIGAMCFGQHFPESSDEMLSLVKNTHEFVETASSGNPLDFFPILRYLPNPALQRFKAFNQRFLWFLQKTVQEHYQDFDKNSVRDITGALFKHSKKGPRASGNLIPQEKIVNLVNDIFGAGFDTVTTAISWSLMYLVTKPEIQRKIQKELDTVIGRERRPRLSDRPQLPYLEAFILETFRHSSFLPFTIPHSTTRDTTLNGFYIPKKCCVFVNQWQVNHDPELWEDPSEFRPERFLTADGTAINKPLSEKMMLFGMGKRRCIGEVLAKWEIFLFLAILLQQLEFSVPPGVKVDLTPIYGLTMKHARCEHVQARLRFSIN
# Chain of Lysosomal acid glucosylceramidase (Homo sapiens) (P04062 whole entry, looked up): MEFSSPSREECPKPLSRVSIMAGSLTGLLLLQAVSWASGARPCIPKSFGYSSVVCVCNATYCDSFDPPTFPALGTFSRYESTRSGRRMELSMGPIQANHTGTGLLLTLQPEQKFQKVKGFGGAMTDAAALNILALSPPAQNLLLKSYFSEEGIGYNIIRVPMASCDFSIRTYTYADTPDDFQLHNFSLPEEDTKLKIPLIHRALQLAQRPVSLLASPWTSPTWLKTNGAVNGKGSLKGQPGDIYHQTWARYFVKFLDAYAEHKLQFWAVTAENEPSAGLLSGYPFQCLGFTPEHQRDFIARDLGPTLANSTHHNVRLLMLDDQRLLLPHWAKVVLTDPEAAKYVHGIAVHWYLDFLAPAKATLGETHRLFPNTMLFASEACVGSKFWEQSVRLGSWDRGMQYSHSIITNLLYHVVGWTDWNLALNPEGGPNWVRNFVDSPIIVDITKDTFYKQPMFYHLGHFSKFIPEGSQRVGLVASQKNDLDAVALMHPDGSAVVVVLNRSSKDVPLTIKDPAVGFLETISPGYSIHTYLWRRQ
smiles,measurement,setting,value
N#CC(C#N)=Cc1ccc(O)c(O)c1,outcome,[1],inactive
same,Potency,[2],15.8 µM (active) and 5.01 µM (active)
same,"activity change, negative = inhibition",[3]; at 38 µM (top of the series),-13.6%
Fc1ccc(C(OCCN2CCN(CCCc3ccccc3)CC2)c2ccc(F)cc2)cc1,outcome,[1],inactive
Clc1cccc(N2CCNCC2)c1,outcome,[1],inactive
same,Potency,[2],15.8 µM (active)
same,"activity change, negative = inhibition",[3]; at 38 µM (top of the series),-4.86%
N[C@@H]1C[C@H]1c1ccccc1,outcome,[1],inactive
same,Potency,[2],15.8 µM (active)
same,"activity change, negative = inhibition",[3]; at 38 µM (top of the series),-3.2%
NCC1(CC(=O)O)CCCCC1,outcome,[1],inactive
same,Potency,[2],inactive
same,"activity change, negative = inhibition",[3]; at 17.2 µM (top of the series),-5.52% and 10.6%
same,"activity change, negative = inhibition",[3]; at 38 µM (top of the series),3.24%
Oc1cccc2cccnc12,Potency,[4],> 11.4 µM
same,"activity change, negative = inhibition",[2],-20% [at 11.4 µM]
same,Potency,[5],> 92 µM
same,Potency,[6],> 92 µM
same,Potency,[7],24.4 µM (active) and 28.1 µM (active)
same,"activity change, negative = inhibition",[3]; at 7.69 µM (top of the series),3.84%
NN=C(N)N,outcome,[1],inactive
same,Potency,[2],inactive
same,"activity change, negative = inhibition",[3]; at 38 µM (top of the series),2.99% and 1.19%
O=[N+]([O-])c1cc([As](=O)(O)O)ccc1O,outcome,[1],inactive
same,Potency,[2],inactive
same,"activity change, negative = inhibition",[3]; at 17.2 µM (top of the series),-8.47%
Cc1cccc(C)c1NC1=NCCCS1,outcome,[1],inactive
same,Potency,[2],inactive
same,"activity change, negative = inhibition",[3]; at 38 µM (top of the series),-14.8%
CCCN1CCC[C@@H]2Cc3[nH]ncc3C[C@H]21,outcome,[1],inactive
same,Potency,[2],inactive
same,"activity change, negative = inhibition",[3]; at 17.2 µM (top of the series),24.4%
same,"activity change, negative = inhibition",[3]; at 38 µM (top of the series),7.41% and -8.14%
COc1ccccc1N1CCNCC1,outcome,[1],inactive
same,Potency,[2],inactive
same,"activity change, negative = inhibition",[3]; at 38 µM (top of the series),-22.1%
c1ccc2c(c1)OCC(C1=NCCN1)O2 (stereo not given),outcome,[1],inactive
CCCN1CCC[C@@H]2Cc3nc(N)ncc3C[C@H]21,outcome,[1],inactive
same,Potency,[2],inactive
same,"activity change, negative = inhibition",[3]; at 38 µM (top of the series),-3.63%
